Values joined by “and” are separate entries in the source; they are usually repeats but may differ in a detail not shown here. Identical values can stand only once. Inconclusive results are not listed. Active and inactive are the calls of the source. Unless noted, calls follow the shape of the dose curve; as a rule, active = well fitted curve in the direction sought with a large enough effect in the repeat runs; inconclusive = weak or mixed curves; inactive = no such curve, though single readings can be large; an effect the other way counts as inactive or inconclusive.
Columns and labels:
[1] = qHTS assay to identify small molecule agonists of the hypoxia (HIF-1) signaling pathway - cell viability counter screen (AID 1224844; calls by dose curve; also: nearly all actives have a fitted effect of over 50% in size); details: HRE-bla ME-180 viability, CellTiter-Glo luminescence, 17 h; series mostly up to 76.8 µM
Outline: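 HRE-bla ME-180 cells, 2,000/well in 0.5% dialyzed FBS medium, treated 17 h at 37C with compounds. Viability read in the same wells as the bla reporter, by CellTiter-Glo luminescence after 30 min at room temperature.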

[2] = qHTS assay to identify small molecule agonists of H2AX (AID 1224845; active = well fitted activation curve with a large enough effect in the signal ratio in the repeat runs, not every such curve was filed as active; the % refers to the signal ratio); details: CHO-K1 phospho-H2AX Ser139 HTRF, 3 h; series mostly up to 154 µM
Outline: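 Wild-type CHO-K1 cells plated overnight, then exposed 3 hr at 37C to compounds at 15 concentrations (0.76% DMSO). Lysed, then HTRF anti-pH2AX(S139)-cryptate/anti-H2AX-d2 detection after 24 hr at room temperature; emissions 665 and 620 nm.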

[3] = qHTS assay to identify small molecule agonists of the hypoxia (HIF-1) signaling pathway (AID 1224846; active = well fitted activation curve with a large enough effect in the signal ratio in the repeat runs, not every such curve was filed as active; the % refers to the signal ratio); details: HRE-bla ME-180 cells, beta-lactamase ratio, 17 h; series mostly up to 76.8 µM
Outline: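 HRE-bla ME-180 beta-lactamase reporter cells in medium with 0.5% dialyzed FBS, pre-incubated 5 h then exposed to compounds 17 h at 37C, 5% CO2; reporter induction read with CCF4-AM FRET substrate.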

[4] = qHTS assay to identify small molecule antagonists of the estrogen related receptor (ERR) signaling pathway from Tox21 library (AID 1224848); details: ERR reporter cell line, luciferase antagonist mode, 18 h; series mostly up to 92.4 µM; also: nearly all actives have a fitted effect of over 50% in size
Outline: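 Screening used an ERR reporter line supplied by NTP, exposed for 18 h at 37 C to library compounds delivered in DMSO. Signal was luciferase luminescence developed with ONE-Glo at room temperature for 30 min.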

[5] = qHTS assay to identify small molecule agonists of the estrogen related receptor (ERR) signaling pathway from Tox21 library (AID 1224849; calls by dose curve; also: nearly all actives have a fitted effect of over 15% in size); details: ERR reporter cell line, ONE-Glo luciferase, 18 h
Outline: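 ERR reporter cells (NTP line) pre-incubated 6 hours at 37 C, then exposed to compounds for 18 hours at 37 C. ONE-Glo luciferase luminescence was read after 30 minutes at room temperature.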

[6] = qHTS RealTime-Glo MT Cell Viability Assay in HepG2 cells - 24 hour (AID 1224867); details: RealTime-Glo luminescence; series mostly up to 76.8 µM; also: nearly all actives have a fitted effect of over 50% in size
Outline: (§1)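 HepG2 suspension premixed with RealTime-Glo reagents is plated at 600 cells per well and left 5 h at 37 C/5% CO2. Compounds in DMSO then go in, and bioluminescence reflecting viable cell number is recorded over 40 h.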

[7] = qHTS RealTime-Glo MT Cell Viability Assay in HEK293 cells - 32 hour (AID 1224868); details: RealTime-Glo luminescence; series mostly up to 76.8 µM; also: top concentration of the series differs between compounds; nearly all actives have a fitted effect of over 50% in size
Outline: (§2)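 Reads taken at 0, 8, 16, 24, 32 and 40 h from the same wells. HEK293 cells (600/well) carried RealTime-Glo reagents from seeding, with compound added after a 5 h settle at 37 C.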

[8] = A CellTox Green Cytotoxicity Assay to monitor cytotoxicity in HEK293 cells - 0 hour (AID 1224869); details: CellTox Green fluorescence; series mostly up to 76.8 µM; also: nearly all actives have a fitted effect of over 50% in size
Outline: (§3)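 HEK293 cells, 600/well, were preincubated 5 hours and then exposed to compounds at 37 C for up to 40 hours. A cell-impermeant cyanine dye staining dead-cell DNA was read by fluorescence at 0, 8, 16, 24, 32 and 40 h time points.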

[9] = qHTS RealTime-Glo MT Cell Viability Assay in HepG2 cells - 40 hour (AID 1224870); details: RealTime-Glo luminescence; series mostly up to 76.8 µM; also: nearly all actives have a fitted effect of over 50% in size
Outline: (§4)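 HepG2 cells mixed with RealTime-Glo MT reagents (NanoLuc plus cell-permeant prosubstrate) were seeded at 600 cells/well, incubated 5 h at 37 C/5% CO2, then pinned with compounds in DMSO; nonlytic luminescence tracked viability during 40 h treatment.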

[10] = qHTS RealTime-Glo MT Cell Viability Assay in HEK293 cells - 16 hour (AID 1224872); details: RealTime-Glo luminescence; series mostly up to 76.8 µM
Outline: as §2

[11] = qHTS RealTime-Glo MT Cell Viability Assay in HepG2 cells - 8 hour (AID 1224873); details: RealTime-Glo luminescence; series mostly up to 76.8 µM; also: nearly all actives have a fitted effect of over 55% in size
Outline: as §4

[12] = qHTS RealTime-Glo MT Cell Viability Assay in HEK293 cells - 40 hour (AID 1224874); details: RealTime-Glo luminescence; max response: active compounds read low; also: nearly all actives have a fitted effect of over 50% in size
Outline: (§5)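 600 cells/well were plated with the nonlytic NanoLuc/prosubstrate reagent, pre-incubated 5 h, then given 23 nL of compound in DMSO. Incubation at 37 C for 40 h, with luminescence from viable-cell-reduced substrate read repeatedly from 0 h.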

[13] = A CellTox Green Cytotoxicity Assay to monitor cytotoxicity in HEK293 cells - 24 hour (AID 1224875); details: CellTox Green fluorescence; series mostly up to 76.8 µM; also: nearly all actives have a fitted effect of over 45% in size
Outline: as §3

[14] = A CellTox Green Cytotoxicity Assay to monitor cytotoxicity in HepG2 cells - 16 hour (AID 1224876); details: CellTox Green fluorescence; series mostly up to 76.8 µM; also: nearly all actives have a fitted effect of over 45% in size
Outline: (§6)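 HepG2 cells, 600/well, preincubated 5 h with CellTox Green dye, then exposed to Tox21 compounds in DMSO at 37 C for up to 40 h. Dead-cell DNA fluorescence read at the indicated time point.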

[15] = qHTS RealTime-Glo MT Cell Viability Assay in HepG2 cells - 32 hour (AID 1224877); details: RealTime-Glo luminescence; series mostly up to 76.8 µM; also: nearly all actives have a fitted effect of over 55% in size
Outline: as §1

[16] = A CellTox Green Cytotoxicity Assay to monitor cytotoxicity in HepG2 cells - 24 hour (AID 1224878); details: CellTox Green fluorescence; series mostly up to 76.8 µM; also: nearly all actives have a fitted effect of over 45% in size
Outline: as §6

[17] = A CellTox Green Cytotoxicity Assay to monitor cytotoxicity in HepG2 cells - 40 hour (AID 1224879); details: CellTox Green fluorescence; series mostly up to 76.8 µM; also: nearly all actives have a fitted effect of over 40% in size
Outline: as §6

[18] = qHTS RealTime-Glo MT Cell Viability Assay in HEK293 cells - 0 hour (AID 1224880); details: RealTime-Glo luminescence; series mostly up to 76.8 µM; also: top concentration of the series differs between compounds; nearly all actives have a fitted effect of over 45% in size
Outline: as §5

[19] = qHTS assay to identify small molecule agonists of H2AX - cell viability counter screen (AID 1224847; calls by dose curve; also: top concentration of the series differs between compounds; nearly all actives have a fitted effect of over 30% in size); details: CHO-K1 viability, CellTiter-Glo luminescence, 3 h; series mostly up to 154 µM
Outline: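 Read-out: CellTiter-Glo luminescence, 30 min RT. Cells: wild-type CHO-K1, 1000/well, 10% FBS, plated overnight at 37C. Treatment: 15 concentrations, 3 hr, 37C, 0.76% DMSO.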

[20] = A CellTox Green Cytotoxicity Assay to monitor cytotoxicity in HEK293 cells - 40 hour (AID 1224871); details: CellTox Green fluorescence; series mostly up to 76.8 µM; also: nearly all actives have a fitted effect of over 45% in size
Outline: as §3
% is scaled to controls: 0 for no effect and ±100 for the full control effect.

C[C@H]1[C@@H]2Cc3ccc(O)cc3[C@@]1(C)CCN2C
inactive: Potency [1] | Potency [2] | outcome [3] | Potency [4] | activity change, positive = activation ([5]; at 240 µM (top of the series)) 8.81% | Potency [6] | Potency [7] | Potency [8] | Potency [9] | Potency [10] | Potency [11] | max response [12] -5.05% | Potency [13] | Potency [14] | Potency [15] | Potency [16] | Potency [17] | outcome [18]

CC1(C)[C@H](C(=O)O[C@H](C#N)c2cccc(Oc3ccccc3)c2)[C@@H]1C=C(Br)Br
inactive: Potency [1] | Potency [2] | Potency [19] | activity change, positive = activation ([5]; at 92.4 µM (top of the series)) -23.2% and -24.2% | Potency [6] | Potency [7] | Potency [8] | Potency [9] | Potency [20] | Potency [10] | Potency [11] | max response [12] -8.94% and -16.3% | Potency [13] | Potency [14] | Potency [15] | Potency [16] | outcome [18]

Cc1cccc(C)c1NC1=NCCCS1
inactive: Potency [1] | Potency [2] | Potency [19] | Potency [4] | activity change, positive = activation ([5]; at 42.5 µM (top of the series)) 4.81% | Potency [6] | Potency [8] | Potency [9] | Potency [20] | Potency [10] | Potency [11] | max response [12] 0.136% | Potency [14] | Potency [15] | Potency [16] | outcome [18]

CCNC(=O)NC(=O)/C(C#N)=N/OC
inactive: Potency [1] | Potency [2] | Potency [19] | Potency [4] | activity change, positive = activation ([5]; at 92.4 µM (top of the series)) -6.66% | Potency [6] | Potency [7] | Potency [8] | Potency [9] | Potency [20] | Potency [10] | Potency [11] | max response [12] 18.1% | Potency [13] | Potency [14] | Potency [15] | Potency [16] | Potency [17] | outcome [18]
